High-throughput results from PubChem.
The list is not random: actives were taken first. Their share in the collection is about 7.4%.
Tau fil binding = tau filament binding | P10636 | Potency, µM (highest dose often 57.1 µM) | recombinant tau filaments, thioflavin S fluorescence, 15 h; filaments grown with octadecylsulfate alongside compound | AID 596 | hit rate 2% among 71,000;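 note: actives lower thioflavin S fluorescence by blocking filaments or displacing dye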
Target sequence (P10636 whole entry, looked up): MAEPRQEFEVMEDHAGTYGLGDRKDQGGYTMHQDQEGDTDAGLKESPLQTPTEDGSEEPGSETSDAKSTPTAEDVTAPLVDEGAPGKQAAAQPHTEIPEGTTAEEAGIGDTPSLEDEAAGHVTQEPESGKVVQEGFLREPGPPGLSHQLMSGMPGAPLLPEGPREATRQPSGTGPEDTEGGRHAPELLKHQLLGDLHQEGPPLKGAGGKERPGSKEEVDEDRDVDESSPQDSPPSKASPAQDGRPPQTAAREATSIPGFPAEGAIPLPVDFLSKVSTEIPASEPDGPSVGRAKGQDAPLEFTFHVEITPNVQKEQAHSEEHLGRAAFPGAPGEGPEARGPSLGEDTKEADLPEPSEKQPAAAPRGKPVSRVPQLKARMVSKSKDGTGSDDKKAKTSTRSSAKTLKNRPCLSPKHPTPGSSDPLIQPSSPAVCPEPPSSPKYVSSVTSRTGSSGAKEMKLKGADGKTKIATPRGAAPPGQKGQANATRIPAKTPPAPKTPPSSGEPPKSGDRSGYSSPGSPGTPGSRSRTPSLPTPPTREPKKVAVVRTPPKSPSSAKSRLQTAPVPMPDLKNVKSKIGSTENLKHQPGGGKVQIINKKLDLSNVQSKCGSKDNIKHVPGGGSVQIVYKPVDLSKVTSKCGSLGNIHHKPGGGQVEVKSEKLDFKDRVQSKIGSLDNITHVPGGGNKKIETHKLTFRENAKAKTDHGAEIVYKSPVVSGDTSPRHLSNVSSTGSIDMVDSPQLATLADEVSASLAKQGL
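Read-out: ThS fluorescence, 450 nm excitation/510 nm emission; lower signal marks blocked filament formation or displaced dye. Tau at 1 uM with 30 uM ODS, 10 uM ThS, 5 mM DTT, 100 mM NaCl, 10 mM HEPES pH 7.4; 15 h, 37 C.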
TSHR ag = TSH receptor (human) agonism. AID 926. Potency, µM (top dose mostly 57.1 µM), actives largely listed as activators. hit rate 0.48% among 73,000. P16473. HEK293-CNG-TSHR cells (CNG channel as cAMP sensor), membrane potential dye, cAMP; active = well fitted activation curve with a large enough effect in the main read-out, with a control signal flat, not every such curve was filed as active; inconclusive = small, poorly fitted or top-dose-only effect, or a change in a side signal; inactive = no such curve, though single readings can be large or run the other way; reference of the percent scale not stated here;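 note: the control signal comes from parental cells without the receptor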
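HEK 293 cells stably expressing TSHR and a modified CNG channel, with CNG-only parental cells as counterscreen, were preloaded 60 min at room temperature with membrane potential dye containing 100 uM RO 20-1724. Compound exposure was 30 min, and depolarization was read as fluorescence at 590 nm.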
CRE Fsk mod = alters forskolin-stimulated CRE reporter signaling in CHO cells | CHO CRE-bla reporter (cAMP response element driving beta-lactamase), forskolin EC10, beta-lactamase ratio | Potency, µM (top dose mostly 38.2 µM), hits mostly activators | hit rate 2.5% among 71,000 | AID 662; active = well fitted activation curve with a large enough effect in the signal ratio, with a control signal flat, not every such curve was filed as active; inconclusive = small, poorly fitted or top-dose-only effect, or effect the other way, or a change in a side signal; the % refers to the signal ratio
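Beta-lactamase reporter under a cAMP responsive element in CHO cells; compounds tested in titration series against EC10 NKH 477, 3 h at 37 °C. Read-out: CCF4 FRET ratio 460nm/530nm (excitation 405nm) giving %Activity, fitted to AC50.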
ERK AVP block = vasopressin-driven ERK pathway inhibition; HEK293-V1b, vasopressin-stimulated pERK AlphaScreen; Potency, µM (highest dose often 57.5 µM), hits mostly inhibitors; hit rate 0.99% among 72,000; AID 995; note: nearly all actives have a fitted effect of over 55% in size
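Overnight-seeded V1b-HEK293 cells in 1% FBS got compound, then vasopressin (25 nM final, 5 min, 37C), then lysis buffer. AlphaScreen detection of phospho-ERK; activity normalized to basal and full-stimulation controls.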
HEK293 cAMP cs = counter-screen for TSHR agonists: cAMP increase in parental HEK293; Potency, µM (titrated, usually from 57.1 µM), most hits filed as activators; hit rate 2.5% among 73,000; parental HEK293 CNG cAMP sensor, membrane potential fluorescence; AID 938; note: nearly all actives have a fitted effect of over 55% in size
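Parental HEK 293 cells stably expressing a cAMP-gated CNG channel were loaded with membrane potential dye containing 100 uM RO 20-1724 for 60 min. Compound added for 30 min; depolarization read as fluorescence intensity at 590 nm.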
Hits are given with their value; – = inactive; ? = inconclusive; · = not tested or not shown; ! = not confirmed by another sample; [ ] = dose if it differs, or a comment. Unless noted, calls come from the whole dose curve; as a rule, active = well fitted curve in the direction sought with a large enough effect; inconclusive = small, poorly fitted or top-dose-only effect, or another doubt; inactive = no such curve, though single readings can be large; an effect the other way counts as inactive or inconclusive.

SMILES	Tau fil binding	TSHR ag	CRE Fsk mod	ERK AVP block	HEK293 cAMP cs
CCOC(=O)c1ccc(-n2c(C)nc3ccccc3c2=O)cc1	–	–	–	–	–
O=C(NCCc1cn2ccccc2n1)c1ccc(Br)o1	–	–	?	·	–
CCOC(=O)c1c(N)sc(C(N)=O)c1C	–	–	–	13µM	–
COc1ccc(COC(=O)N/N=C2/C[C@@H](O)[C@@H](O)[C@@H]3[C@@H]4C(=O)N(Cc5ccccc5)C(=O)[C@H]4CC[C@@H]23)cc1	·	–[11.4 µM]	·	–[11.5 µM]	–[11.4 µM]
CCOc1ccccc1OCc1nn2c(COc3ccccc3)nnc2s1	–	?	?	–	16µM
COC(=O)c1cc(NCc2ccccc2F)ccc1N1CCOCC1	–	–	?	?	–
Cc1ccc(OCc2nn3c(-c4n[nH]c5c4CCC5)nnc3s2)cc1	–	?	?	–	?
Cc1ccc(CNC(=O)C2c3ccccc3C(=O)N(C)C2c2c[nH]c3ccccc23)o1 (configuration not stated)	–	?	?	–	25µM
Cc1nc2cnc(N3CCNCC3)nc2n(Cc2cccs2)c1=O	–	–	10µM	–	–
Cc1cc(N)c2cc(OCCOc3ccc4nc(C)cc(N)c4c3)ccc2n1	·	·	·	–[11.5 µM]	·
O=C(OCC1OC(OC(=O)c2cc(O)c(O)c(OC(=O)c3cc(O)c(O)c(O)c3)c2)[C@@H](OC(=O)c2cc(O)c(O)c(OC(=O)c3cc(O)c(O)c(O)c3)c2)C(OC(=O)c2cc(O)c(O)c(OC(=O)c3cc(O)c(O)c(O)c3)c2)C1OC(=O)c1cc(O)c(O)c(OC(=O)c2cc(O)c(O)c(O)c2)c1)c1cc(O)c(O)c(OC(=O)c2cc(O)c(O)c(O)c2)c1 (some centres not stated)	·	·	·	12.6µM	·
COc1ccc(COC(=O)N/N=C2/C[C@@H](O)[C@@H](O)[C@@H]3[C@@H]4C(=O)N(Cc5ccc6c(c5)OCO6)C(=O)[C@H]4CC[C@@H]23)cc1	·	–[11.4 µM]	·	–[11.5 µM]	–[11.4 µM]
COC(=O)Nc1nc2ccc(S(=O)c3ccccc3)cc2[nH]1 (configuration not stated)	·	·	·	–	·
CCNc1ncc2nc(-c3cccs3)c(=O)n(CCC#N)c2n1	–	–	?	5µM	–
CCOC(=O)N1CCN(C(=O)CSc2nnc(-c3cccc(OC)c3)o2)CC1	–	–	–	–	–
COCCn1c(=O)c(-c2cc(F)cc(F)c2)nc2cnc(N3CCOCC3)nc21	–	?	6.31µM	–	?
O=C(Nc1ccc2c(c1)OCO2)C1CCCCN1S(=O)(=O)c1ccc(F)cc1 (configuration not stated)	12.6µM	–	?	–	–
Cc1cc(N2CCN(C(=O)c3ccco3)CC2)n2nc(C)c(-c3ccc(Cl)cc3)c2n1	–	–	?	–	–
COc1ccc(OC)c(Nc2nc(-c3cccs3)cs2)c1	15.8µM	–	?	?	–
Nc1ccc(N(S(=O)(=O)c2ccccc2)S(=O)(=O)c2ccccc2)c(Cl)c1	–[11.4 µM]	–[11.4 µM]	–[7.6 µM]	–[11.5 µM]	–[11.4 µM]
CN(C)CCN(C)C(=O)c1ccc(-n2c(=O)c(=O)[nH]c3ccccc32)cc1	·	–	·	·	–
Cc1ccsc1C=Nc1ccc(O)cc1	20µM	–	?	–	–
CC1CCC(C(=O)O)NC1c1ccc(C#CCN(C)C)cc1 (configuration not stated)	·	–[11.4 µM]	·	–[11.5 µM]	–[11.4 µM]
CCCSc1oc(-c2ccco2)nc1S(=O)(=O)c1ccccc1	–	?	–	–	25µM
CC[C@]1(O)C[C@H]2CN(CCc3c([nH]c4ccccc34)[C@](C(=O)OC)(c3cc4c(cc3OC)N(C)[C@@H]3[C@](O)(C(=O)OC)[C@H](OC(C)=O)[C@]5(CC)C=CCN6CC[C@]43[C@@H]65)C2)C1	–	·	0.63µM	?	–
SMILES	Tau fil binding	TSHR ag	CRE Fsk mod	ERK AVP block	HEK293 cAMP cs
CCN(CC)S(=O)(=O)c1ccc(C(=O)Nc2ccc3c(c2)OCCO3)cc1	–	–[11.4 µM]	–	–	–
CN(C)CCCNCCCN	–	–	–	–	–
C1CCOC1	–	?	–	–	?
CC1CCCC(NC(=O)COC(=O)Cc2cn3ccsc3n2)C1C (configuration not stated)	–	?	–	–	31.6µM
COCCn1c(=O)c(-c2ccc(OC)cc2)nc2cnc(N3CCOCC3)nc21	–	·	2.51µM	–	–
CCOc1ccccc1NC(=O)c1ccccc1-c1nc(-c2ccccc2)no1	–	?	?	–	16µM
COc1ccc(-c2oc(/N=C/N3CCOCC3)c(C#N)c2-c2ccc(OC)cc2)cc1	1µM	–	–	?	–
C[C@@H]1OC(OC2CC[C@@]3(C)C(CC[C@@]4(C)C3CC=C3C5CC(C)(C)CC[C@]5(C(=O)OC5OCC(O)[C@@H](O)[C@@H]5OC5O[C@@H](C)[C@H](O[C@H]6OC(CO)C(O)C(O)C6O)C(O)C5O)C(O)C[C@@]34C)C2(C)C)C(O)C(O)[C@H]1OC1OCC(O)C(O)[C@H]1O (some centres not stated)	·	·	·	13µM	·
COc1cc2c(cc1OC)-c1cc3nc4ccccc4nc3n1C(C)(C)C2	–	–	?	–	–
O=C(c1ccco1)N1CCC[C@@]2(CCN(C(c3ccccc3)c3ccccc3)C2)C1	–	?	?	–	16µM
O=C(O)c1cccc(SSc2cccc(C(=O)O)c2)c1	–[11.4 µM]	–[11.4 µM]	–[7.6 µM]	–[11.5 µM]	–[11.4 µM]
O=C(O)CCn1cnc2c(=S)nc[nH]c21	–[11.4 µM]	–[11.4 µM]	–[7.6 µM]	–[11.5 µM]	–[11.4 µM]
CCOC(=O)c1cc(C#N)c(N)nc1C	–	–	10µM	–	–
COc1cc(-c2nn3c(-c4ccccc4)nnc3s2)cc(OC)c1OC	–	–	4µM	–	–
CCOC(=O)Nc1ccc2c(c1)N(C(=O)N1CCN(C)CC1)c1ccccc1S2	16µM	–	–	?	–
Cc1cccc(CNc2ncnc3ccc(-c4ccccc4C#N)cc23)c1	–	?	?	–	25.1µM
Cc1cccc(NS(=O)(=O)c2cc(C(=O)O)ccc2Cl)c1	·	–	·	·	–
O=C(O)c1cc(N=Nc2ccc([N+](=O)[O-])cc2)ccc1O	32µM!	–[11.4 µM]	–[7.6 µM]	–[11.5 µM]	–[11.4 µM]
COc1ccc(-n2c(=O)c(C)nc3cnc(Oc4ccccc4)nc32)cc1	–	–	2.5µM	–	–
C(CCc1nnc2c(n1)CCCC2)Cc1nnc2c(n1)CCCC2	–[11.4 µM]	–[11.4 µM]	–[7.6 µM]	–[11.5 µM]	–[11.4 µM]
N=c1n(CCN2CCCC2)c2ccccc2n1CC(O)c1ccco1 (configuration not stated)	–	–	–	–	–
O=C(O)c1cc(S(=O)(=O)Nc2cccc(F)c2)ccc1Cl	·	–	·	·	–
COc1ccc(C(=O)CSc2nc3nc(C)cc(C)n3n2)cc1OC	–	–	4µM	?	–
Cc1onc(-c2ccccc2Cl)c1-c1nc(-c2ccccn2)no1	–	?	13µM	–	32µM
O=C1C2=C(Nc3cc([N+](=O)[O-])ccc3N2)O[C@@H]1c1c[nH]c2ccc(COc3ccccc3)cc12	–[11.4 µM]	–[11.4 µM]	–[7.6 µM]	–[11.5 µM]	–[11.4 µM]
